The results in this text go back to PubChem BioAssay AID588727 (Southern Research Specialized Biocontainment Screening …, 2011).

SMILES strings stand for the structures. Out of some 350,000 compounds screened, about 450 (0.13%) were called active. How the calls were made is not given here. The list is a sample of the results. Measured potencies and affinities stand elsewhere.

This assay in a line: inhibitors of VEEV TC-83 cytopathic effect, confirmation, Vero cells (AID 588727). As to conditions: VEEV TC-83 cytopathic effect inhibition, at 20 µM. (In general: Cytopathic effects are the visible damage that an infection or toxin causes in cultured cells.)
Where [1] appears, read: stronger effect = higher value unless noted.
[2] abbreviates: measured here: 10K pilot screen inhibition, stronger effect = higher value.

One may read the inhibition as how much of the control response was suppressed. For the compound `CC(CCc1ccccc1)OS(N)(=O)=O` (stereo unspecified), under setting [1], the inhibition was 0.425% [measured here: 10K pilot screen inhibition, stronger effect = higher value] and the call was inactive.
Consider `Cc1n[nH]c(C)c1CCNCc1ccc(OCC(O)CN2CCCCC2)cc1` (stereo unspecified), for which the inhibition under setting [1] is 0.96% (inactive).
As for `OC(COc1ccc(CNCCc2ccccc2F)cc1)CN1CCCCC1` (stereo unspecified), under setting [1], the inhibition was 4.19% (inactive).
Take `N/C(=N\OCc1ccc([N+](=O)[O-])cc1)c1ccccn1`: the inhibition under setting [1] is 0.33% (inactive).
With `CC(=O)Nc1ccccc1C(=O)OCC(=O)c1ccccc1Cl`, under setting [1], the inhibition is 0.205% [measured here: 10K pilot screen inhibition, stronger effect = higher value] and the result was inactive.
For the compound `CC(C)CC(=O)NCc1ccc2[nH]c3c(c2c1)CCCC3`, the inhibition under setting [1] is 1.23% (inactive).
`CNC(=S)NCc1ccc2[nH]c3c(c2c1)CCCC3`: the inhibition under setting [1] was 0.13% (inactive).
As to `CC(C)C[C@H]1CNC(=S)N1CC1CCN(CCCCc2ccccc2)CC1`, under setting [1], the inhibition result is “inactive”.
Same read-out and setting: in the case of `O=C1C2CCCN2C(c2cccs2)N1c1ccc(F)cc1` (stereo unspecified) it was “inactive”.
Turning to `COc1cccc(N2C(=O)C3CCCN3C2c2cccs2)c1` (stereo unspecified), the inhibition under setting [1] was 1.22% (inactive).
Take `CC(=O)Nc1ccc(S(=O)(=O)N(C)c2ccc(OCC(=O)Nc3ccccc3C(C)=O)cc2)cc1`: the inhibition under setting [1] was 11% (inactive).
Same read-out and setting: the result for `CN(c1ccc(OCC(=O)Nc2cc(Cl)ccc2C(=O)O)cc1)S(=O)(=O)c1ccc(F)cc1` reads 1.87% (inactive).
On the same count and under the same terms, the result for `CC(C)CN(C(=O)COc1ccc(C(C)(C)C)cc1)C1CCS(=O)(=O)C1` (stereo unspecified) reads 12.2% (inactive).
With `CN(C)N=Nc1nc2c(c(=O)n(C)c(=O)n2C)n1C`, the inhibition result under setting [1] is “inactive”.
For `CN(C)N=Nc1nc2c([nH]1)c(=O)n(C)c(=O)n2C`, under setting [1], the inhibition is 1.78% (inactive).
Regarding `CN(C(=O)c1cccc(NC(=O)Cc2ccc(NC(=O)C3CCN(C(=O)C4CC4)CC3)cc2)c1)C1CCCCC1`, under setting [1], the inhibition was 0.89% (inactive).
With `O=C(CSc1nccn1-c1ccc(Cl)cc1)NCc1ccc2c(c1)OCO2`, under setting [1], the inhibition is 3.2% (inactive).
On to `O=C(Cc1c(Cl)cccc1Cl)OCc1ccccn1`, for which the inhibition under setting [1] was 1.24% (inactive).
On to `CCOC(=O)Cc1nnc(Nc2cccc(O)c2)c2ccccc12`, for which, under setting [1], the inhibition was 4.42% (inactive).
`O=C(CN(CC1CCCO1)C(=O)CNS(=O)(=O)c1ccc(Cl)cc1)NCc1ccc(F)cc1` (stereo unspecified): under setting [1], the inhibition was 3.94% (inactive).
Take `COc1cc2nc(N3CCN(c4cc(C)ccc4C)CC3)nc(N)c2cc1OC`: the inhibition result under setting [1] is “inactive”.
With `COc1cc2nc(N3CCN(C(=O)c4ccco4)CC3)nc(N)c2cc1OC`, the inhibition under setting [1] was 23.2% (inactive).
In the case of `COC(=O)C1CCN(C(=O)COC(=O)CC(NC(N)=O)c2ccc(Cl)cc2)CC1` (stereo unspecified), under setting [1], the inhibition is 1.27% (inactive).
With `CSc1nnc2c(n1)OC(c1ccc(C(=O)O)cc1)N(C(C)=O)c1ccccc1-2` (stereo unspecified), the inhibition under setting [1] was 0.04% (inactive).
In the case of `COc1ccc(NC(=O)c2ccco2)c([N+](=O)[O-])c1`, the inhibition result under setting [1] was “inactive”.
Regarding `O=c1c2c([nH]c3ccccc13)CCCCC2`, the inhibition under setting [1] was 2.45% (inactive).
Same read-out and setting: in the case of `O=c1c2c([nH]c3ccccc13)CCCC2` it was 0.1% (inactive); in that of `Fc1ccc(NC(=S)NCc2ccc3c(c2)OCO3)cc1`, 1.24% (inactive); in that of `COc1ccc(CCNC(=O)Cn2c(=O)oc3cc(Cl)ccc32)cc1OC`, 1.85% (inactive).
For the compound `CC1CCCCC1NC(=O)/C(C#N)=C/c1ccccc1F` (stereo unspecified), the inhibition under setting [1] was 10.5% (inactive).
With `N#C/C(=C\c1ccccc1[N+](=O)[O-])C(=O)NC1CCCCC1`, the inhibition under setting [1] is 6.23% (inactive).
`COCCNC(=O)/C(C#N)=C/C=C/c1ccccc1[N+](=O)[O-]`: the inhibition under setting [1] is 55.2% (inactive).
In the case of `O=C(/C=C/c1ccccc1[N+](=O)[O-])NC1CCCC1`, the inhibition entry under setting [1] was “inactive”.
For the compound `Cc1ccc(-c2nn(-c3ccccc3)cc2/C=N/n2c(-c3ccncc3)n[nH]c2=S)cc1`, the inhibition under setting [1] was 0.07% (inactive).
For the compound `COc1cc(C(=O)NNC(=O)CCOc2ccccc2)cc(OC)c1OC`, under setting [1], the inhibition result was “inactive”.
Turning to `O=C(COc1ccc(-c2ccccc2)cc1)NNC(=O)NC1CCCCC1`, under setting [1], the inhibition was 0.67% (inactive).
`N#Cc1c(NC(=O)c2ccc(Cn3cc(Br)cn3)o2)sc2c1CCCCCC2`: the inhibition entry under setting [1] was “inactive”.
On the same count and under the same terms, the result for `COCC1CCCCN1C(=O)c1cccc(OC2CCN(C(=O)C3CC3)CC2)c1` (stereo unspecified) reads “inactive”.
On to `COc1ccc(C(=O)NCc2ccc(F)cc2)cc1S(=O)(=O)N1CCCC1`, for which, under setting [1], the inhibition is 10.6% (inactive).
Consider `Cc1cc(OC(=O)c2cc(Cl)nc3ccccc23)ccc1Cl`, for which the inhibition under setting [1] is 2.81% (inactive).
Take `CSCCC(NS(=O)(=O)c1ccc2[nH]c(=O)c(=O)[nH]c2c1)C(=O)O` (stereo unspecified): under setting [1], the inhibition entry is “inactive”.
As to `CCOC(=O)C1CCCc2c1[nH]c1ccc(Cl)cc21` (stereo unspecified), the inhibition under setting [1] is 0.82% (inactive).
With `CCNC(=O)C1CCCc2c1[nH]c1ccc(Cl)cc21` (stereo unspecified), the inhibition (stronger effect = higher value) is 0.89% (inactive) and the inhibition under setting [2] came to 1.04%.
Take `COc1ccc(-c2nn(-c3ccccc3)cc2/C=C/C(=O)N2CCOCC2)cc1OC`: under setting [1], the inhibition is 7.65% (inactive).
The same measure, in the same setting: the result for `Cc1cc(C)cc(N(C(=O)c2ccc(Br)o2)C2C=CS(=O)(=O)C2)c1` (stereo unspecified) reads “inactive”; that for `O=[N+]([O-])c1cccc(/C=N/Nc2nc(NCc3ccccc3)nc(N3CCOCC3)n2)c1`, 2.74% (inactive); that for `O=[N+]([O-])c1ccc(/C=N/Nc2nc(NCc3ccccc3)nc(N3CCOCC3)n2)cc1`, 3.18% (inactive).
On the same count and under the same terms, the result for `COc1ccc2c(c1)OC[C@H]1[C@H]2N2C(=O)c3cc(Br)ccc3NC(=O)[C@@]2(C)[C@H]1c1ccccc1` reads 1.07% (inactive); that for `O=c1[nH]ncc(N2CCCC2)c1Cl`, “inactive”; that for `CC(=O)c1cc(C)ccc1OC(=O)c1ccco1`, “inactive”.
For the compound `CC(NC(=O)c1cccc(S(=O)(=O)N2CCN(Cc3ccccc3)CC2)c1)c1ccc(Br)cc1` (stereo unspecified), under setting [1], the inhibition was 2.86% (inactive).
With `COc1ccc(NC(=O)CCCN2C(=O)/C(=C\c3ccco3)SC2=S)cc1`, the inhibition under setting [1] is 13.5% (inactive).
With `O=C(CCCN1C(=O)/C(=C/c2ccco2)SC1=S)Nc1cccc(C(=O)O)c1`, the inhibition under setting [1] is 11.7% (inactive).
Take `O=C(CC(C(=O)c1ccccc1)c1ccccc1)c1ccccc1` (stereo unspecified): the inhibition under setting [1] was 12.6% (inactive).
Same read-out and setting: in the case of `O=C(CC(CC(=O)c1ccccc1)c1ccccc1)c1ccccc1` it was 1.3% (inactive); in that of `CC(=O)N/C(=C/c1ccc(OS(=O)(=O)c2ccc(C)cc2)cc1)C(=O)NCCCO`, “inactive”.
As to `NC(=O)N1c2ccccc2C=Cc2ccccc21`, under setting [1], the inhibition was 0.99% (inactive) and the call was inactive.
For `CNC(=O)N1c2ccccc2C=Cc2ccccc21`, under setting [1], the inhibition was 1.28% (inactive).
As to `COc1ccc(OCc2cc(C(=O)NCC(C)(C)N3CCOCC3)no2)c(Cl)c1`, the inhibition under setting [1] is 2.39% (inactive).
Take `OC(COCc1cccs1)CN1CCN(c2cccc(Cl)c2)CC1` (stereo unspecified): the inhibition entry under setting [1] is “inactive”.
On to `Cc1ccc(C(=O)C=CC=Cc2ccccc2)cc1`, for which, under setting [1], the inhibition entry was “inactive”.
On the same count and under the same terms, in the case of `Cc1ccc(/C=C/C(=O)c2ccccc2)cc1` it was “inactive”; in that of `Cn1cnc2c(SCc3ccccc3)ncnc21`, “inactive”; in that of `CC(C)Cn1cnc2c(SCc3ccccc3Cl)nc(N)nc21`, 9.3% (inactive).
Same read-out and setting: the result for `CCCCn1cnc2c(SCc3ccccc3Cl)nc(N)nc21` reads 6.5% (inactive).
Still for that read-out and setting: in the case of `OCCn1cnc2c(SCc3ccccc3)ncnc21` it was 6.32% (inactive); in that of `CCC(C(=O)NCCCN1CCCC1=O)n1c2ccccc2c2nc(=O)cc(C)n21` (stereo unspecified), “inactive”; in that of `CC(C)C(C)NC(=O)CN1C(=O)NC(C)(c2ccc3ccccc3c2)C1=O` (stereo unspecified), “inactive”.
Consider `Cc1cc(SCC(=O)Nc2ncc(Cl)cc2Cl)nc2ccccc12`, for which the inhibition under setting [1] is 0.95% (inactive).
As for `CC(Sc1nnc(-c2ccccc2)c(-c2ccccc2)n1)C(=O)Nc1ncc(Cl)cc1Cl` (stereo unspecified), under setting [1], the inhibition is 0.85% (inactive).
In the case of `COc1ccc(-n2c(SC(C)C(=O)Nc3ncc(Cl)cc3Cl)nc3ccccc32)cc1` (stereo unspecified), the inhibition under setting [1] is 8.08% (inactive).
As to `COCCn1c(SCC(=O)Nc2ccc(Cl)cn2)nc2ccccc21`, under setting [1], the inhibition was 2.54% (inactive).
As to `CCN(CC)S(=O)(=O)c1ccc(NN=c2c(=O)c3ccccc3c2=O)cc1`, the inhibition under setting [1] was 0.93% (inactive).
On the same count and under the same terms, in the case of `CCOC(=O)C1(CCOC)CCN(C(=O)Cc2ccsc2)CC1` it was 0.57% (inactive).
Still for that read-out and setting: in the case of `CCOC(=O)c1cn(Cc2ccccc2)nc1-c1ccccc1` it was “inactive”.
Regarding `Cc1cccc(-n2c(C)cc(/C=N\NC(=O)c3ccco3)c2C)c1`, under setting [1], the inhibition was 1.2% (inactive).
The same measure, in the same setting: the result for `Cc1cc(/C=N\NC(=O)c2cccs2)c(C)n1-c1ccc2ncccc2c1` reads 11.1% (inactive); that for `COCCOC1CCN(C(=O)c2cc(COc3ccc(F)cc3F)on2)CC1`, 1.37% (inactive); that for `CCOC(=O)c1c(SC)n(-c2ccccc2)c(=S)n(-c2ccccc2)c1=O`, 0.87% (inactive).
In the case of `CCOC(=O)c1c2c(c(=S)n(-c3ccccc3)c1N)CCC2`, the inhibition was 4.5% (inactive) (stronger effect = higher value) and 3.38% under setting [2].
Regarding `CCOc1ccc(CSC(=N)N)cc1[N+](=O)[O-]`, the inhibition under setting [1] is 9.41% (inactive).
For the compound `COc1ccc(CSC(=N)N)cc1[N+](=O)[O-]`, the inhibition under setting [1] is 4.91% (inactive).
Turning to `Nc1nc(N)nc(-c2cccc(Cl)c2)n1`, the inhibition under setting [1] is 1.28% (inactive).
As to `COc1ccccc1CN1CCN(C(=O)c2cccc3ccccc23)CC1`, the inhibition entry under setting [1] is “inactive”.
On to `Cc1cc2occ(CC(=O)Nc3nccs3)c2cc1C(C)C`, for which, under setting [1], the inhibition was 0.63% (inactive).
As to `Cc1ccc2c(CC(=O)Nc3nc(C)cs3)coc2c1`, the inhibition under setting [1] was 5.51% (inactive).
For `Cc1c(N(C)S(=O)(=O)c2cccc(C(=O)NCC3CCCO3)c2)c(=O)n(-c2ccccc2)n1C` (stereo unspecified), under setting [1], the inhibition was 1.98% (inactive).
Still for that read-out and setting: the result for `NC(=O)C1CCN(C(=O)c2cc(S(=O)(=O)N3CCOCC3)c(Cl)cc2Cl)CC1` reads 0.6% (inactive); that for `Cc1nn(-c2ccc(C(=O)O)cc2)c(=O)c2ccccc12`, 0.65% (inactive); that for `COc1ccc(CCNC(=O)CSc2nc(=O)[nH]c3c2CCC3)cc1OC`, 0.77% (inactive).
For `COc1ccc(CC(=O)OCC(=O)Nc2ncc(Cl)c(C)c2Cl)cc1`, under setting [1], the inhibition is 5.2% (inactive).
Same read-out and setting: in the case of `COc1ccccc1/C=C/C(=O)c1ccc(Cl)cc1` it was “inactive”; in that of `COc1ccccc1/C=C/C(=O)c1ccccc1`, 26.1% (inactive).
On to `COc1ccccc1C(=O)N(Cc1ccco1)C1CCS(=O)(=O)C1` (stereo unspecified), for which the inhibition under setting [1] was 0.87% (inactive).
Same read-out and setting: in the case of `CCCCNC(=O)[C@@H]1CCCN1S(=O)(=O)c1cccc2cccnc12` it was “inactive”.
On to `O=C(Cc1ccc(NC(=O)C2CCN(C(=O)c3ccccc3)CC2)cc1)Nc1cccc(C(=O)N2CCCC2)c1`, for which, under setting [1], the inhibition result was “inactive”.
